# Laboratory results from PubChem BioAssay (Tox21).
# “And” between values parts separate entries of the source, which are not always exact repeats. Identical values can stand only once. Inconclusive results are not listed. Values without a mark were called inactive. The source made the active and inactive calls. Calls come from the whole dose curve; as a rule, active = well fitted activation curve with a large enough effect in the repeat runs; inconclusive = weak or mixed curves; inactive = no such curve, though single readings can be large or run the other way.
# Molecular target: Nuclear receptor subfamily 1 group I member 2 (Homo sapiens) (UniProt O75469)
# Sequence (O75469 whole entry, looked up): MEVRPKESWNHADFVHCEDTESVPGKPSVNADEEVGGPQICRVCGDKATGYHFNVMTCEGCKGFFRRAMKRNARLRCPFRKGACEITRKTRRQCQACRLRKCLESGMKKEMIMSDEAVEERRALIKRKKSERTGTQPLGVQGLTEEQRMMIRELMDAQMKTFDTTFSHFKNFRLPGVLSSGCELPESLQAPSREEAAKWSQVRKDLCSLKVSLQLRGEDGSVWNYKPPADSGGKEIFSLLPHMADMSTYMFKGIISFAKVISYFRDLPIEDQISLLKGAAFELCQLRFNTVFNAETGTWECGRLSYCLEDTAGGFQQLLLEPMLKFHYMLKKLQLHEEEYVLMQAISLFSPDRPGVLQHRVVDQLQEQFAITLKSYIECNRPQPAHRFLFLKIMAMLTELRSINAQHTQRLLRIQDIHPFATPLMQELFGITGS
# Test: Human pregnane X receptor (PXR) small molecule agonists, qHTS assay (AID 1346982); note: nearly all actives have a fitted effect of over 35% in size; note: potency is the fitted concentration of half-maximal effect
# Conditions: PXR-Luc HepG2, CYP3A4 luciferase reporter, 24 h; series mostly up to 92.4 µM
# Summary of the method: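 PXR-Luc HepG2 reporter cells (CYP3A4-driven luciferase) in 5% charcoal-stripped FBS medium, plated 5 h before compound addition, then treated 24 h at 37C. Luciferase read by ONE-Glo luminescence after 30 min at room temperature.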
# % is set by controls: 0 for no effect and ±100 for the full control effect.
row,Structure (SMILES),Potency
1,COCCC(=O)OC,inactive
2,O=C1CCC/C=C\CCCCCCCCCC1,30.6 µM (active)
3,CC(C)(C)c1cc(CCC(=O)OCCSCCOC(=O)CCc2cc(C(C)(C)C)c(O)c(C(C)(C)C)c2)cc(C(C)(C)C)c1O,inactive
4,C[C@H]1O[C@@H](O[C@H]2CC[C@@]3(C)[C@H](CC[C@@H]4[C@@H]3C[C@@H](O)[C@]3(C)[C@@H](C5=CC(=O)OC5)CC[C@]43O)C2)C[C@H](O)[C@@H]1O[C@H]1C[C@H](O)[C@H](O[C@H]2C[C@H](O)[C@H](O[C@@H]3O[C@H](CO)[C@@H](O)[C@H](O)[C@H]3O)[C@@H](C)O2)[C@@H](C)O1,inactive
5,O[Si](c1ccccc1)(c1ccccc1)c1ccccc1,27.3 µM (active)
6,c1ccc2c(c1)-c1ccc3ccc4cccc5cc-2c1c3c45,inactive
7,CCCCCCCCCCCCCCCCCCNC(=O)OC1CCN(C(=O)OC[C@H](COC(=O)N(Cc2cccc[n+]2CC)C(=O)c2ccccc2OC)OC)CC1,inactive
8,CCNc1nc(NC(C)(C)C)nc(OC)n1,61.1 µM (active)
9,CC1(C)[C@H](C(=O)OCc2cccc(Oc3ccccc3)c2)[C@@H]1C=C(Cl)Cl,inactive
10,CCOc1nc(F)cc2nc(S(=O)(=O)Nc3c(Cl)cccc3C(=O)OC)nn12,inactive
11,C=C(C)CCO,inactive
12,CCCCCCCCCC[N+](C)(CCCCCCCCCC)CCC[Si](OC)(OC)OC,inactive
13,O=[N+]([O-])c1ccc(O)c2ncccc12,29.8 µM (active)
14,Oc1cccc2c(O)cccc12,54.5 µM (active)
15,c1ccc2cc3c4ccccc4c4ccccc4c3cc2c1,4.88 µM (active)
16,O=C(Cl)c1ccc(Cl)cc1Cl,inactive
17,NCc1cccc(C2CCN(C(=O)c3ccc(C#Cc4ccccc4F)o3)CC2)c1,inactive
18,C=C1C(CCl)(CCl)C2(Cl)C(Cl)C(Cl)C1(Cl)C2(Cl)Cl (centres undefined),8.53 µM (active)
19,N#Cc1ccc(C/C(=N/NC(=O)Nc2ccc(OC(F)(F)F)cc2)c2cccc(C(F)(F)F)c2)cc1,54.5 µM (active)
20,O=C1CCCCCCCCCCCCCC1,inactive

# Molecular target: Nuclear receptor subfamily 1 group I member 2 (Rattus norvegicus) (UniProt Q9R1A7)
# Sequence (Q9R1A7 whole entry, looked up): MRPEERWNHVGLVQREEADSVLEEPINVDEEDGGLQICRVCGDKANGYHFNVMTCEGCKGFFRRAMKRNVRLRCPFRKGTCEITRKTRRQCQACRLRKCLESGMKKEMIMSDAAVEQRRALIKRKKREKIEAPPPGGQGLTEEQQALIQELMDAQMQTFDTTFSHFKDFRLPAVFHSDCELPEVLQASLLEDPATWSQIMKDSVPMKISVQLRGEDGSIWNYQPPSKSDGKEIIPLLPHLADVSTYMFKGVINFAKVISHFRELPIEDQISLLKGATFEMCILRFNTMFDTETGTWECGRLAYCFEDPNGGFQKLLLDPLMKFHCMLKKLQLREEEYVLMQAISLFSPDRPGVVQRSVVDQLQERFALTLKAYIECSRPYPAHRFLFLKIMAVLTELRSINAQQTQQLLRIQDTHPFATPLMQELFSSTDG
# Test: Rat pregnane X receptor (rPXR) activation by small molecules, qHTS assay (AID 1346983); note: nearly all actives have a fitted effect of over 20% in size; note: potency is the fitted concentration of half-maximal effect
# Conditions: rPXR luciferase reporter cells, One-Glo luminescence, 24 h; max activation: hits give high values
# Summary of the method: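 Cell-based rPXR activation assay: rPXR cells, 2,000 per well, rested 5hr at 37 C, then exposed to compounds in DMSO for 24 hr at 37 C. Luciferase activity read by One-Glo luminescence after 30 min at room temperature.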
Structure (SMILES),max activation,Potency
CN1[C@@H](CC(=O)c2ccccc2)CCC[C@H]1C[C@H](O)c1ccccc1,4.75%,
CC12CCC(C[N+](C)(CCC[N+](C)(C)C)C1)C2(C)C (centres undefined),-1.76%,
Cc1ncc(C[n+]2csc(CCO)c2C)c(N)n1,-0.76%,
CN=C(N)NCCC[C@H](N)C(=O)O,-7.28%,
CCN(CC)C(=S)S,-4.17%,
CCN(CC)CCOC[C@H]1O[C@@H](O)[C@H](OCCN(CC)CC)[C@@H](O)[C@@H]1O,-3.03%,
O=C(O)c1ccccn1,-2.98%,
C[C@H]1O[C@@H](O[C@H]2CC[C@@]3(C)[C@H](CC[C@@H]4[C@@H]3C[C@@H](O)[C@]3(C)[C@@H](C5=CC(=O)OC5)CC[C@]43O)C2)C[C@H](O)[C@@H]1O[C@H]1C[C@H](O)[C@H](O[C@H]2C[C@H](O)[C@H](O[C@@H]3O[C@H](CO)[C@@H](O)[C@H](O)[C@H]3O)[C@@H](C)O2)[C@@H](C)O1,6.34%,
O=C(O)c1ccccc1O,-4.21%,
NC(=O)C1c2ccccc2CCc2ccccc21,-2.21%,
CCCCCCCCCCCCCCCC[n+]1ccccc1,-15.5%,
CO[C@H]1C[C@H](O[C@H]2[C@H](C)[C@@H](O[C@@H]3O[C@H](C)C[C@H](N(C)C)[C@H]3O)[C@@H](C)C[C@]3(CO3)C(=O)[C@H](C)[C@@H](O)[C@@H](C)[C@@H](C)OC(=O)[C@@H]2C)O[C@@H](C)[C@@H]1O,3.2%,
CC1(C)C[C@@H]1C(=O)N/C(=C\CCCCSC[C@H](N)C(=O)O)C(=O)O,-4.56% and -1.17%,
O=[N+]([O-])c1ccc(O)c2ncccc12,-6.55%,
CCCCCCCCCCCCCCCCCC(=O)O,-4.34%,
CCCCCCCCCCCCOS(=O)(=O)O,-3.52%,
O.O.O.O.O.O.O.O=S(=O)([O-])[O-].[Co+2],-2.66%,
CO/N=C(\C(=O)N[C@@H]1C(=O)N2C(C(=O)O)=C(COC(C)=O)CS[C@H]12)c1csc(N)n1 (stereo in doubt),-7.73%,
C=C1C(CCl)(CCl)C2(Cl)C(Cl)C(Cl)C1(Cl)C2(Cl)Cl (centres undefined),,11.2 µM (active)
CC/C(=C(/CC)c1ccc(OP(=O)(O)O)cc1)c1ccc(OP(=O)(O)O)cc1,-1.74%,
CCN(CC)C(=O)[C@]1(c2ccccc2)C[C@@H]1CN,-2.63%,

# Molecular target: Nuclear receptor subfamily 1 group I member 2 (Homo sapiens) (UniProt O75469)
# Test: CYP3A4 induction through human pregnane X receptor (PXR) by small molecules, qHTS assay (AID 1346984); note: nearly all actives have a fitted effect of over 40% in size
# Conditions: DPX-2 HepG2 PXR, CYP3A4-luciferin luminescence, 24 h; series mostly up to 46.1 µM
# Summary of the method: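 DPX-2 HepG2 cells carrying a PXR response element and CYP3A4-promoter luciferase construct, treated with compounds 24 hr at 37C. Then P450-Glo CYP3A4 Luciferin-IPA substrate (3uM final) for 3 hr at 37C, One-Glo added, luminescence read.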
row,Structure (SMILES),Potency
1,C[C@H]1O[C@@H](O[C@H]2CC[C@@]3(C)[C@H](CC[C@@H]4[C@@H]3C[C@@H](O)[C@]3(C)[C@@H](C5=CC(=O)OC5)CC[C@]43O)C2)C[C@H](O)[C@@H]1O[C@H]1C[C@H](O)[C@H](O[C@H]2C[C@H](O)[C@H](O[C@@H]3O[C@H](CO)[C@@H](O)[C@H](O)[C@H]3O)[C@@H](C)O2)[C@@H](C)O1,inactive
2,O=[N+]([O-])c1ccc(O)c2ncccc12,inactive
3,C=C1C(CCl)(CCl)C2(Cl)C(Cl)C(Cl)C1(Cl)C2(Cl)Cl (centres undefined),inactive
